{"source": "ChEMBL document CHEMBL4888484", "about": "“Replenishing the malaria drug discovery pipeline: Screening and hit evaluation of the MMV Hit Generation Library 1 (HGL1) against asexual blood stage Plasmodium falciparum ,using a nano luciferase reporter read-out” (2022)", "note": "Among all 4,800 compounds or so, about 420 (8.8%) showed an effect of 50% or more. Shown is part of a subset that was picked to be rich in strong results."}
{"system": "Plasmodium falciparum", "test": "Confirmatory screen in NF54 nanoGlo assay, in single point, at 2uM, 72h", "assay_type": "functional, Erythrocyte", "conditions": "timepoint 72 hour", "units": {"% Inhibition": "%"}}
{"smiles": "O=C(Nc1ccccc1)c1cccc(CN2CCN3CCOC[C@@H]3C2)c1", "% Inhibition": -5}
{"smiles": "O=C(c1cnc2ccc(F)cc2c1N1CCC(Cc2ccccc2)CC1)N1CCCC1", "% Inhibition": 2}
{"smiles": "COc1cccc(S(=O)(=O)N2CCC(OCCOc3ccccc3)CC2)c1", "% Inhibition": 0}
{"smiles": "CNC(=O)CCS(=O)(=O)CCCC(=O)Nc1c(C)cc(C)cc1C", "% Inhibition": -14}
{"smiles": "Cc1ccc2c(c1)c1c(n2S(=O)(=O)c2ccc(C(C)(C)C)cc2)CCCN(C)C1", "% Inhibition": 76}
{"smiles": "CC(C)[C@H](Nc1ccc2nccnc2n1)c1nnc2n1CCC2", "% Inhibition": -8}
{"smiles": "CCCOc1cccc2c(NC3CCN(CCOC)CC3)ccnc12", "% Inhibition": 22}
{"smiles": "CS(=O)(=O)Nc1nc2ccc(NC(=O)c3cc(-c4ccccc4)nc4ccccc34)cc2s1", "% Inhibition": 0}
{"smiles": "COC(=O)c1ccccc1NC(=O)NCCn1nnc2cc(S(=O)(=O)N(C)C)ccc21", "% Inhibition": 55}
{"smiles": "Cc1ccc(S(=O)(=O)Cc2nc(-c3ccc(C(=O)NCc4ccccc4C)cc3)oc2C)cc1", "% Inhibition": -13}
{"smiles": "O=C(Cc1ncc(C(F)(F)F)cc1Cl)c1ccc(Cl)cc1Cl", "% Inhibition": -6}
{"smiles": "CCNc1nc(C)cc(Nc2ccc(NC(=O)c3cc(C)ccc3C)cc2)n1", "% Inhibition": 98}
{"smiles": "Cc1c(C(=O)NCCc2ccc(Cl)cc2)oc2ccc3c(c12)[C@@H](O)CC(C)(C)O3", "% Inhibition": 4}
{"smiles": "CC(=O)Nc1ccc(NC(=O)CCC(C)C)cc1", "% Inhibition": -9}
{"smiles": "Cc1nn(C)c(C)c1S(=O)(=O)N1CC[C@]2(CCN(c3cccnc3)C2)C1", "% Inhibition": 1}
{"smiles": "CC(C)c1ccc(-c2nc(CN3CCCCC3)cc(CN3CCCCC3)c2O)cc1", "% Inhibition": 96}
{"smiles": "O=C(NOCc1ccc(F)cc1)NC1CCCCC1", "% Inhibition": -5}
{"smiles": "CC(C)(C)OC(=O)NC1CCN(c2ncc(C(=O)NCc3ccc(F)c(Cl)c3)c(N)n2)CC1", "% Inhibition": -17}
{"smiles": "c1ccc2oc(N3CCCCCCC3)nc2c1", "% Inhibition": -5}
{"smiles": "COc1cccc(S(=O)(=O)N2CCCN(Cc3ccncc3)[C@H](c3ccccc3)CC(=O)NCC2)c1", "% Inhibition": 92}
{"smiles": "Cc1ccc(N2CCN(c3c(C(=O)N4CCCCC4)cnc4ccc(F)cc34)CC2)cc1", "% Inhibition": -8}
{"smiles": "O=C(CCn1c(=O)[nH]c2ccsc2c1=O)NCc1ccccc1", "% Inhibition": 37}
{"smiles": "Cc1nn(-c2nc3ccccc3[nH]2)c(O)c1CCC(C)C", "% Inhibition": 68}
{"smiles": "Cc1nc(CC(=O)Nc2cc(C3CC3)nn2-c2ccccc2)cs1", "% Inhibition": 1}
{"smiles": "Cc1nc2ccccc2n1CC1CCCN1C(=O)C1CCc2cccnc21", "note": "(stereo not drawn)", "% Inhibition": -7}
{"smiles": "CC1CC(N)CCN1C(=O)c1cccc(-c2noc(C3CC3)n2)c1", "note": "(stereo not drawn)", "% Inhibition": 2}
{"smiles": "COc1nccnc1N(C(C)=O)S(=O)(=O)c1ccc(NC(C)=O)cc1", "% Inhibition": -13}
{"smiles": "CC1=CCN(C(=O)Nc2nccs2)CC1", "% Inhibition": 7}
{"smiles": "CCCC1(c2ccncc2)CC(C)OC1=O", "note": "(stereo not drawn)", "% Inhibition": -1}
{"smiles": "CN(C)CCN(C)c1ccc(Br)cc1NCc1cncn1C", "% Inhibition": 16}
{"smiles": "Cc1cc(-c2ccccc2)nc(O)c1S(C)(=O)=O", "% Inhibition": -3}
{"smiles": "O=C(Nc1nc2ccccc2[nH]1)C1CCN(c2cc3c(nn2)CCC3)CC1", "% Inhibition": 5}
{"smiles": "Cc1nn(C)cc1-c1nn(-c2nc(C3CC3)cc(C(F)(F)F)n2)c(-c2cn(C)nc2C)c1C", "% Inhibition": 16}
{"smiles": "C[C@@]12CCCCN1CCCc1c2[nH]c2ccccc12", "% Inhibition": -15}
{"smiles": "Cc1ccsc1-c1noc([C@@H]2COCCN2C)n1", "% Inhibition": -7}
{"smiles": "COCCCn1c(=O)c2ccccc2n(CC(=O)N2CCc3ccccc32)c1=O", "% Inhibition": -8}
{"smiles": "C[C@@H](CNc1nc(-c2ccccc2)nc2nc(-c3ccc(Cl)cc3)oc12)N1CCCCC1", "% Inhibition": 60}
{"smiles": "CCOc1cc(CNCCCn2ccnc2)ccc1OCc1ccccc1", "% Inhibition": 21}
{"smiles": "Cc1cc(C)c2nc(C)cc(Nc3ccc(O)cc3)c2c1", "% Inhibition": 87}
{"smiles": "CC(=O)N(Cc1ccc2c(c1)OCO2)c1cccc(-c2nc3ccccc3o2)c1", "% Inhibition": -1}
{"smiles": "O=C1c2ccccc2C(c2ccc(NC(=O)c3cccc4ccccc34)cc2)(c2ccc(NC(=O)c3cccc4ccccc34)cc2)c2ccccc21", "% Inhibition": 83}
{"smiles": "COc1cccc(Cn2nc3ccc(S(=O)(=O)N4CCCC4)cn3c2=O)c1", "% Inhibition": 2}
{"smiles": "CC(C)CCn1c(=O)c2sccc2n(CC(=O)N(C)c2ccccc2)c1=O", "% Inhibition": 5}
{"smiles": "O=C(Nc1cc(-c2onc3c2CCCC3)cc(C(F)(F)F)c1)c1cncc(Br)c1", "% Inhibition": 95}
{"smiles": "CCC[N+]1(CC#C[C@@](O)(c2ccccc2)C(C)(CC)CC)CCCCC1", "% Inhibition": 48}
{"smiles": "CC(C)(C)OC(=O)N1C2CCC1CC(CC(=O)NC1CCCC1)C2", "note": "(stereo not drawn)", "% Inhibition": 8}
{"smiles": "COc1ccc(CCN2C(=O)CC[C@H]2c2cn(C)c3ccccc23)cc1OC", "% Inhibition": -1}
{"smiles": "Cc1cc(-c2ccccc2)cc(-c2ccccc2)c1-c1cc(-c2ccccc2)cc(-c2ccccc2)n1", "% Inhibition": -10}
{"smiles": "COc1ccc2cc3n(c2c1)C[C@](C(=O)NC1CCCCCC1)(c1ccccc1)N(Cc1ccccc1F)C3=O", "% Inhibition": -17}
{"smiles": "O=C(c1cccc(C(=O)N2CCN(C(c3ccccc3)c3ccccc3)CC2)c1)N1CCN(C(c2ccccc2)c2ccccc2)CC1", "% Inhibition": 63}
{"smiles": "CC(C)OC(=O)N1C(=O)c2ccccc2NC1(C(F)(F)F)C(F)(F)F", "% Inhibition": -22}
{"smiles": "Cc1ccccc1NC(=O)N1CCN(C(=O)c2nonc2N)CC1", "% Inhibition": -7}
{"smiles": "CC[C@H](O)CN1CCC(Nc2ncnc3cc(Cl)ccc23)CC1", "% Inhibition": 42}
{"smiles": "O=C(Nc1ccc(F)c(Cl)c1)c1ccn(COc2ccccc2Cl)n1", "% Inhibition": -6}
{"smiles": "Clc1ccccc1COc1ccc(CNC2CCCCC2)cc1", "% Inhibition": -2}
{"smiles": "O=C1NC(=O)[C@]2(CCOc3ccc(F)cc32)N1", "% Inhibition": -3}
{"smiles": "O=C1CN(C(=O)Cc2c(F)cccc2Cl)C2(CCCC2)CN1", "% Inhibition": -11}
{"smiles": "Cc1nsc2ncc(C(=O)N3CCC(C)CC3)c(N3CCC(C(=O)Nc4cc(F)ccc4F)CC3)c12", "% Inhibition": 60}
